From PubChem BioAssay (Tox21) come the findings set out here.

The nature of test [1]: qHTS assay to identify small molecule antagonists of the estrogen related receptor (ERR) signaling pathway from Tox21 library - cell viability counter screen (AID 1224834). Further: nearly all actives have a fitted effect of over 30% in size. Further: potency means the concentration at half of the fitted maximal effect. The essentials: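 ERR reporter cells were plated 6 h before compound addition, then exposed to test compounds in DMSO for 17.5 h at 37 C. Viability was read as CellTiter-Fluor fluorescence after a 30-minute incubation at 37 C.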

Test [2] is described as follows: qHTS assay to identify small molecule agonists of the constitutive androstane receptor (CAR) signaling pathway - cell viability counter screen (AID 1224836). Further: series mostly up to about 92 µM; nearly all actives have a fitted effect of over 45% in size. The essentials:
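23 h treatment, 37 C, 5% CO2. Cell line: HepG2 stably expressing hCAR with a CYP2B6-2.2kb construct. Co-treatment: PK11195, 0.75 uM final. Read-out: CellTiter-Fluor fluorescence intensity.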

Test [3] in a line: qHTS assay to identify small molecule antagonists of the constitutive androstane receptor (CAR) signaling pathway - cell viability counter screen (AID 1224837). Further: nearly all actives have a fitted effect of over 45% in size. Further: potency means the concentration at half of the fitted maximal effect. The essentials:
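HepG2 cells stably expressing hCAR and a CYP2B6-2.2kb reporter were plated and pre-incubated 4 hr at 37 C/5% CO2, then given compounds at 15 concentrations plus 50 nM CITCO (final). After 23 hr, viability was read by CellTiter-Fluor fluorescence.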

The target of test [4] is Nuclear receptor subfamily 1 group I member 3 (Homo sapiens) (UniProt Q14994). The experiment in a line: qHTS assay to identify small molecule antagonists of the constitutive androstane receptor (CAR) signaling pathway (AID 1224838). Further: nearly all actives have a fitted effect of over 40% in size. Further: potency means the concentration at half of the fitted maximal effect. The essentials: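 HepG2 cells stably co-transfected with hCAR and a CYP2B6-2.2kb luciferase reporter were seeded 4 h before compound addition at 15 concentrations. Cells were stimulated with 50 nM CITCO (final) for 24 h at 37 C; luciferase luminescence was then read.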

The target is the same in test [5]. Kind of test: qHTS assay to identify small molecule agonists of the constitutive androstane receptor (CAR) signaling pathway (AID 1224839). Further: nearly all actives have a fitted effect of over 15% in size. Further: potency means the concentration at half of the fitted maximal effect. The essentials:
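Compounds tested at 15 concentrations on HepG2 cells stably harbouring hCAR and CYP2B6-2.2kb reporter constructs, co-treated with PK11195 (0.75 uM final), 24 h at 37 C; luminescent reporter signal quantified.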

Test [6] can be described thus: qHTS assay to identify small molecule antagonists of the estrogen related receptor signaling pathway with the pleiotropic PPARgamma coactivator (PGC) from Tox21 10K library - cell viability counter screen (AID 1224840; active means well fitted cell-killing curve with a large enough effect in the repeat runs, not every such curve was filed as active; further: nearly all actives have a fitted effect of over 40% in size; further: potency means the concentration at half of the fitted maximal effect). A digest of the protocol:
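PGC/ERR cells were seeded at 2,000 cells/well and left 6 hours at 37 C/5% CO2 before pin-tool addition of compounds in DMSO. After 17.5 hours at 37 C, CellTiter-Fluor was added and fluorescence read 30 minutes later.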

Test [7] addresses Luciferin 4-monooxygenase (Photinus pyralis) (UniProt P08659). Kind of test: qHTS assay to identify small molecule inhibitors of firefly luciferase (AID 1224835). Further: nearly all actives have a fitted effect of over 25% in size. Further: potency means the concentration at half of the fitted maximal effect. The essentials: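 Inhibition of purified Photinus luciferase is measured by luminescence. Substrate levels (D-luciferin, ATP) sit at their KM values. Each compound is tested in a concentration series.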
The nature of test [8]: qHTS assay to identify small molecule antagonists of the estrogen related receptor signaling pathway with the pleiotropic PPARgamma coactivator (PGC) from Tox21 10K library (AID 1224841; call rule not given here; further: actives are mostly falling curves and most rising ones were filed inactive; nearly all actives have a fitted effect of over 50% in size; further: potency means the concentration at half of the fitted maximal effect; on activity, negative = inhibition: series mostly up to about 92 µM). The essentials: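 PGC/ERR reporter cells were seeded at 2,000 cells/well and held 6 hours at 37 C/5% CO2 before pin-tool addition of compounds in DMSO. After 18 hours at 37 C, One-Glo was added and luminescence read after 30 minutes at room temperature.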

Test [9] is described as follows: qHTS assay to identify small molecule agonists of the estrogen related receptor signaling pathway with the pleiotropic PPARgamma coactivator (PGC) from Tox21 10K library (AID 1224842). Further: nearly all actives have a fitted effect of over 15% in size. Further: potency means the concentration at half of the fitted maximal effect. A digest of the protocol: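 Luminescence from One-Glo (30 min, room temperature) measured after PGC/ERR cells had 18 h at 37 C with pinned compound (23 nL in DMSO). Cells had been seeded at 2,000 per well and pre-incubated 6 h.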

Values joined by “and” are separate entries in the source; they are usually repeats but may differ in a detail not shown here. Equal entries are not always repeated. Records with an inconclusive call do not appear. Some structures have more than one record in an assay (separate samples or runs), and their calls can disagree. Active and inactive are the calls of the source. Unless noted, the call rests on the fitted dose curve; in most records, active means well fitted curve in the direction sought with a large enough effect in the repeat runs; inconclusive means weak or mixed curves; inactive means no such curve, though single readings can be large; an effect the other way counts as inactive or inconclusive.
On the % scale 0 is the no-effect control and ±100 the full control effect.

Nuclear receptor subfamily 1 group I member 3 (Homo sapiens), sequence (Q14994 whole entry, looked up): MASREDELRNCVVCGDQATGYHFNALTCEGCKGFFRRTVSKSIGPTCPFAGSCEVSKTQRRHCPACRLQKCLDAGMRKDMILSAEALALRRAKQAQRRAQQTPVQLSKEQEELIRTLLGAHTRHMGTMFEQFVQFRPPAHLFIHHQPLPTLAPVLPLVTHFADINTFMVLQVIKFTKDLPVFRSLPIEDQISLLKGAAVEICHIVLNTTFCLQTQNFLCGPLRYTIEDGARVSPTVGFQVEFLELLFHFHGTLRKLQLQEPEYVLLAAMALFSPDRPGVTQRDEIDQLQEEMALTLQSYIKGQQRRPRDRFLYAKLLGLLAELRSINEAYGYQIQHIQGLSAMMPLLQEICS
Luciferin 4-monooxygenase (Photinus pyralis), sequence (P08659 whole entry, looked up): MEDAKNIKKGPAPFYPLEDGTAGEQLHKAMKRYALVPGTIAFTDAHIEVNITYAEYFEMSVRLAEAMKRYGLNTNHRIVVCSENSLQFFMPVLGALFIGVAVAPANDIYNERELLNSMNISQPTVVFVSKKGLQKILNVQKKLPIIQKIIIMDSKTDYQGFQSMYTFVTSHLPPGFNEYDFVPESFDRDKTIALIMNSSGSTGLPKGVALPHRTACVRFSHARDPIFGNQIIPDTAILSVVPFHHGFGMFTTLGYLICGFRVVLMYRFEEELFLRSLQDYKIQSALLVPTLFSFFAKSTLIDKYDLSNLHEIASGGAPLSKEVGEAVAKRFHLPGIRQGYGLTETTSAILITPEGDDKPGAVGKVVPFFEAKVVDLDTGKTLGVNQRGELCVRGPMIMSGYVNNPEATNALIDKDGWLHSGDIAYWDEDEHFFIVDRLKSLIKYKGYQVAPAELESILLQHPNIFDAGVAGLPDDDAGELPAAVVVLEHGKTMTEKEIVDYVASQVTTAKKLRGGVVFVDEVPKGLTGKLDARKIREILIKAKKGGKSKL

Consider `Nc1ccc(S(N)(=O)=O)cc1`, for which the Potency entry in test [1], in test [2], in [3], in test [5] and in test [6] was “inactive” each time. In addition, the Potency in test [4] was 27.4 µM (active) and inactive.
Take `CNNCc1ccc(C(=O)NC(C)C)cc1`: the Potency result in test [1], in test [2], in test [3], in [4] and in [6] was “inactive” in each case.
As to `O=C1NS(=O)(=O)c2ccccc21`, the Potency entry in test [1], in test [2], in test [3] and in test [6] was “inactive” each time.
As for `Nc1ccc2c(c1)CN1C(=O)c3ccccc3C1=N2`, the figures for the Potency in [7] and in [5] were 0.213 µM (active) and 0.184 µM (active), respectively. The activity, negative = inhibition in test [4] was -44.6% [at 19 µM] (inactive).
In the case of `C=C1CC[C@H](O)C/C1=C\C=C1/CCC[C@]2(C)[C@@H]([C@H](C)CCCC(C)C)CC[C@@H]12`, the Potency in test [1] was 54 µM (active). Also, the Potency result in [2], in test [4] and in test [5] was “inactive” throughout.
Take `O=C1OC2(c3ccccc31)c1cc(Br)c(O)c(Br)c1Oc1c2cc(Br)c(O)c1Br`: the Potency in [1] was 11 µM (active) and 25 µM (active) and 26.6 µM (active); in [7], 28.7 µM (active) and 36.6 µM (active); in [3] it was 7.81 µM (active) and 25 µM (active). The Potency result in test [4] and in test [5] was “inactive” in each case.
On to `CCCCC1(COC(=O)CCC(=O)O)C(=O)N(c2ccccc2)N(c2ccccc2)C1=O`, for which the Potency result in test [1], in test [7], in test [2], in [3], in test [6] and in test [8] was “inactive” each time. In test [9], the Potency entry was “inactive”.
As for `CS(=O)(=O)OCCCCOS(C)(=O)=O`, the Potency result in test [1], in test [7], in test [2], in [3], in test [6] and in test [9] was “inactive” in each case. The Potency in [8] is 30.7 µM (active) and inactive.
Regarding `CC1(C)O[C@@H]2C[C@H]3[C@@H]4CCC5=CC(=O)C=C[C@]5(C)[C@@]4(F)[C@@H](O)C[C@]3(C)[C@]2(C(=O)CO)O1`, the Potency entry in [1], in test [7], in test [2], in test [3], in test [6] and in test [8] was “inactive” throughout. Besides, the Potency entry in test [9] is “inactive”.
For the compound `CCN(Cc1c(F)cccc1Cl)c1c([N+](=O)[O-])cc(C(F)(F)F)cc1[N+](=O)[O-]`, the Potency result in test [7], in test [2], in test [3], in [4], in test [6] and in test [9] was “inactive” in each case. In addition, the Potency in test [5] is 7.7 µM (active).
Turning to `O=c1[nH]cc(F)c(=O)[nH]1`, the Potency in [1] was 31.8 µM (active) and inactive; in test [7], 41.5 µM (active) and inactive; in test [6], 44.9 µM (active) and inactive.
Regarding `Cc1c(C(=O)O)c(O)cc2c1C(=O)c1c(O)c([C@@H]3O[C@H](CO)[C@@H](O)[C@H](O)[C@H]3O)c(O)c(O)c1C2=O`, the Potency was 33.5 µM (active) and 27.3 µM (active) in [1]; 34.7 µM (active) and 35.6 µM (active) and 17.4 µM (active) in test [7]. The Potency entry in [6] was “inactive”.
`CC(=O)Nc1c(I)c(NC(C)=O)c(I)c(C(=O)O)c1I`: the Potency entry in test [1], in test [2], in test [3] and in test [6] was “inactive” each time.
Turning to `CCOc1ccc(NC(C)=O)cc1`, the Potency entry in test [1], in test [7], in test [2], in test [3], in test [6] and in [8] was “inactive” in each case. For the same compound, the Potency result in test [9] is “inactive”.
In the case of `C/C=C/C=C/C(=O)O`, the Potency result in test [1], in test [2], in test [3], in test [4], in [5] and in [6] was “inactive” each time.
With `O=C(Nc1ncc([N+](=O)[O-])s1)c1cccs1`, the Potency was 13.3 µM (active) in test [1], 3.09 µM (active) in [7], 1.33 µM (active) in test [5] and 0.841 µM (active) in test [9]. Also, the Potency result in test [4], in [6] and in [8] was “inactive” in each case.
`CCN(CC)C(=O)c1cccc(C)c1`: the Potency entry in test [1], in [7], in test [2], in [3], in test [6] and in [8] was “inactive” throughout. Also, in test [9], the Potency entry is “inactive”.
For the compound `CCCC[P+](CCCC)(CCCC)CCCC`, the Potency result in [1], in [2], in [3], in test [4], in test [5] and in test [6] was “inactive” throughout.
Take `C[C@](N)(Cc1ccc(O)c(O)c1)C(=O)O`: the Potency entry in [1], in test [2], in test [3], in [4], in [5] and in test [6] was “inactive” in each case.
With `C1CCC(C(CC2CCCCN2)C2CCCCC2)CC1` (stereo not given), the Potency in test [1] and in test [6] was 29.8 µM (active) throughout. Besides, the Potency result in test [7], in test [5] and in test [9] was “inactive” throughout.
With `CCCCCCCCCCCCCCCC[N+](C)(C)Cc1ccccc1`, the Potency was 63.1 µM (active) and 49.4 µM (active) and 23.7 µM (active) in test [1]; 63.1 µM (active) and 49.4 µM (active) and inactive in [6]; 31.6 µM (active) and 24.8 µM (active) and 10.6 µM (active) in test [8]. Moreover, the Potency result in test [7], in test [2], in [4], in [5] and in test [9] was “inactive” in each case.
With `CCc1nc(N)nc(N)c1-c1ccc(Cl)cc1`, the Potency entry in test [7], in test [2], in test [3], in [5] and in [6] was “inactive” each time. Also, the Potency in [4] is 1.75 µM (active) and 3.06 µM (active).
With `CC(C)c1c(C(=O)Nc2ccccc2)c(-c2ccccc2)c(-c2ccc(F)cc2)n1CC[C@@H](O)C[C@@H](O)CC(=O)O`, the Potency entry in test [1], in test [2], in test [3], in [4], in test [5] and in test [6] was “inactive” in each case.
With `NC(=O)n1c(O)c(C(=O)c2cccs2)c2cc(Cl)ccc21`, the results for the Potency in [1], in test [7] and in test [5] were 23.7 µM (active), 30.9 µM (active) and 13.3 µM (active), respectively. In test [4], the Potency result is “inactive”.
For `CC(=O)CC(c1ccccc1)c1c(O)c2ccccc2oc1=O` (stereo not given), the Potency result in test [1], in test [2], in test [3] and in test [6] was “inactive” in each case.
With `Oc1ccccc1`, the Potency entry in test [1], in test [2], in test [3], in test [4], in [5] and in test [6] was “inactive” throughout.
`Nc1ccc([N+](=O)[O-])cc1O`: the Potency result in test [4] was “inactive”. The Potency in [6] was 30.6 µM (active).
